This is a sample that favours compounds with a hit; in the whole collection about 0.45% have one here.
Smad3 inh: Smad3/FoxH1 peptide binding inhibitors, primary screen, biochemical, TR-FRET; TR-FRET Smad3/Dy647-FoxH1 peptide binding, europium anti-His; inhibition, % at 25 µM; 0.29% of 88,000 active;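 active = compounds that reduce the energy-transfer binding signal between the protein and its labelled peptide by more than half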;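 note: 0% = Smad3 plus labelled peptide maximal FRET and 100% = peptide-only background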
Target sequence (P84022 whole entry, looked up): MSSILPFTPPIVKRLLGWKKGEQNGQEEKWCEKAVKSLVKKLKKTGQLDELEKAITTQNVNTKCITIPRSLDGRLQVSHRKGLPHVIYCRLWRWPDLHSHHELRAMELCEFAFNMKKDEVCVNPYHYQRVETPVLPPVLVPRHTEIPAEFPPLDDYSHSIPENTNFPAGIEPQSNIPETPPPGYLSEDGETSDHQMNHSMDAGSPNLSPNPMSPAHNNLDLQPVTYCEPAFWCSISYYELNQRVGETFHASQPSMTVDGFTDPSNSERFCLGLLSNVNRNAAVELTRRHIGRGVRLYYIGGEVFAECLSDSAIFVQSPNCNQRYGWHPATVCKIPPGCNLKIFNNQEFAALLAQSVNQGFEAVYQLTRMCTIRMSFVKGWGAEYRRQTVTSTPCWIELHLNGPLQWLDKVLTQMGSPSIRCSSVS
sEH inhibitor: soluble epoxide hydrolase inhibitors, primary screen, biochemical, human sEH | Bifunctional epoxide hydrolase 2 (Homo sapiens), P34913 | recombinant human sEH enzymatic activity assay | inhibition, % at 2 µM | 0.34% of 91,000 active | AID 707, 2007; in the data active = inhibition above about 80%
sEH activator: soluble epoxide hydrolase activators, primary screen, biochemical, human sEH | purified human sEH enzymatic activity, activator screen | activation, % at 2 µM | 0.04% of 91,000 active | AID 717, 2007; in the data active = activation above about 37%
The depositor's hits bear a star; · = not tested or not shown; [ ] = another dose, or the depositor's remark.

SMILES	Smad3 inh	sEH inhibitor	sEH activator
O=S(=O)(O)c1ccc2c(N=Nc3cccc4ccccc34)c(O)c(S(=O)(=O)O)cc2c1	31	·	·
O=C(N/N=C/c1ccc2c(c1)CCC2)c1ccccc1O	-8	·	·
O=C(Nc1ccc(S(=O)(=O)N2CCCC2)cc1)c1cccnc1	·	46	-47
CC1CCN(CCCNC(=O)c2ccc(CS(=O)(=O)Cc3ccccc3F)o2)CC1	-9	-13	15
Cc1c(CN(C)C)c2c(n1C)C(=O)c1ccc(Br)cc1-2	-2	6	-4
Cc1scc(C(=O)N/N=C/c2ccc(OC(C)C)cc2)c1C	·	70	-69
CC(C)=CCCC(C)NC(=O)NC1CCCCC1 (stereo not drawn)	-2	91*	-90
CC(=O)Nc1ccccc1C=C1c2ccccc2-c2ccccc21	13	·	·
O=C(N/N=C/c1cccc(O)c1)c1csc2ccccc12	·	84*	-84
Nc1[nH]c(=S)[nH]c(=O)c1N=Nc1c(Br)cc(S(N)(=O)=O)cc1Br	54*	·	·
N[C@@](CC(=O)O)(Cc1ccccc1)C(=O)O	-4	·	·
CC(NC(=O)CSc1nnc(-c2cccc(S(=O)(=O)N3CCCCC3)c2)o1)C12CC3CC(CC(C3)C1)C2 (stereo not drawn)	-12	93*	-93
CC(C)c1ccc(NC(=O)NC2CCN(CC(=O)Nc3cccc4ccccc34)CC2)cc1	·	90*	-89
O=C(NC1CCCCCC1)c1ccc(N2CCCC2=O)cc1	6	·	·
COc1nc(N)nc2c1ncn2[C@@H]1C[C@H](O)[C@@H](CO)O1	-3	·	·
C[N@@+]1(Cc2ccc(Cl)c(Cl)c2)CCC[C@@H]1c1ccc[n+](Cc2ccc(Cl)c(Cl)c2)c1	1	·	·
CC(C)(C)c1ccc(OC(=O)Nc2ccc(O)c(C(=O)O)c2)cc1	65*	·	·
O=C(c1ccccc1)N1CCN(C2CCCCCC2)CC1	3	-14	14
N=C(N)S[C@@H]1c2ccccc2-c2cc([N+](=O)[O-])ccc21	69*	·	·
CCc1nc2ccccc2c(C(=O)OCC(=O)Nc2ccc(S(=O)(=O)N3CCOCC3)cc2)c1C	6	·	·
CC(C)CNC(=O)CSc1nnc(-c2cccc(S(=O)(=O)N3CCCCC3)c2)o1	-6	62	-62
Brc1ccc(OCCOCCOc2cccc3cccnc23)cc1	·	-54	58*
C[C@@]12CC[C@@H]3[C@H](CCC4=CC(=O)CC[C@]43C)[C@H]1CC[C@H]2C(=O)COS(=O)(=O)c1ccc(Br)cc1	2	·	·
COc1ccc(NCc2c(O)ccc3ccccc23)cc1	28	·	·
C=C(CC(=O)O)C(=O)O (tested in a mixture with another compound)	87*	·	·
SMILES	Smad3 inh	sEH inhibitor	sEH activator
O=C(O)c1cc(-c2ccc(-c3ccc(-c4cc(C(=O)O)c5cc(Cl)ccc5n4)cc3)cc2)nc2ccc(Cl)cc12	-17	·	·
O=C(NCc1ccccc1Cl)c1ccc(Cn2cc(C(F)(F)F)ccc2=O)cc1	·	88*	-88
COC(=O)c1ccc(CSc2ncnc3c2oc2ccccc23)o1	62*[fluorescence artefact?]	-2	5
CCc1c(C)nc2ncnn2c1N1CCC(C(=O)Nc2ccccc2)CC1	-3	51	-52
CCN1CCCC1CNC(=O)COc1cc(=O)n(C)c2ccccc12 (stereo not drawn)	-4	-8	9
CCCC(c1cc(C(C)(C)C)c(O)cc1C)c1cc(C(C)(C)C)c(O)cc1C	1	·	·
C[N+](C)(N)Cc1nc(-c2ccc(Cl)cc2)no1	5	·	·
O=C(O)C[C@H](NC(=O)CP(=O)(O)O)C(=O)O.[NH-][C@@H]1CCCC[C@H]1[NH-].[Pt]	41	·	·
Oc1ccc2ccccc2c1Cc1c(O)ccc2ccccc12	7	·	·
O=C(NCc1ccc(Cl)cc1)c1ccc(Cn2cc(C(F)(F)F)ccc2=O)cc1	·	23	-20
NC1=N[C@@H](c2ccc(Cl)cc2)N(c2ccc(S(=O)(=O)Nc3ncccn3)cc2)C(N)=N1	52*	·	·
O=C(O)[C@@H]1[C@H](C(=O)NCc2ccncc2)[C@@H]2C=C[C@H]1O2	3	·	·
CCOC(=O)N1CCN(C(=O)c2ccc(Cn3c(=S)[nH]c4cc5c(cc4c3=O)OCO5)cc2)CC1	·	2	1
Cc1ccc2nc(-c3ccc(NS(C)(=O)=O)cc3)cc(-c3ccccc3)c2c1	·	14	-12
CN(C)CCNCCN	5	·	·
C[N+](C)(C)[C@H](Cc1c[nH]c(=S)[nH]1)C(=O)O	-8	·	·
Cc1cc2c(cc(C(=O)O)n2C)s1	-6	10	-10
O=C(O)[C@H](/C=C/c1ccccc1)c1ccccc1	-10	·	·
C[C@]12CC[C@H](O)C[C@@H]1CC[C@H]1[C@H]2CC[C@]2(C)[C@@H]1CC[C@H]2c1cc(C(F)(F)F)n[nH]1	4	·	·
O=C(O)c1c2c(c(O)c3c1CN(C1CCCCC1)CO3)OCN(C1CCCCC1)C2	62*	·	·
O=C(NCc1ccccn1)Nc1ccc(Cl)c(Cl)c1	5	1	3
O=C(CCC(=O)Nc1nnc(C2CCCCC2)s1)NCC1CCCO1 (stereo not drawn)	81*	-5	6
CCOC(=O)c1c(NC(=O)Nc2ccc(Cl)cc2)sc(C)c1C	10	12	-8
COCCNC(=S)N/N=C/c1ccccc1C(=O)O	·	1	0
N=C1[C@H](O)[C@]2(I)c3ccccc3N3C(=N)[C@H](O)[C@@H]4c5ccccc5N1[C@@H]4[C@@H]32	57*	·	·
SMILES	Smad3 inh	sEH inhibitor	sEH activator
COC(=O)c1ccc2c(=O)n(CCCCCC(=O)NCc3ccc4c(c3)OCO4)c(=O)[nH]c2c1	2	73	-73
Cc1ccccc1OCCCC(=O)Nc1ccc(Br)cc1	·	93*	-93
CC(=O)Nc1ccc2c(c1)/C(=C/c1ccc([N+](C)(C)C)cc1)c1ccccc1-2	93*	·	·
O=[N+]([O-])c1ccc2c(N=Nc3ccc4ccccc4c3O)c(O)cc(S(=O)(=O)O)c2c1	72*	·	·
O=C(NCc1ccc(N2CCCC2=O)cc1)NC1CCCCC1	6	80*	-80
Cc1cc(C)cc(N(CC(=O)NC2CCCCC2)C(=O)c2ccc(C)s2)c1	·	7	-4
C=C(Br)CN(C)CC(=C)Br	0	·	·
O=C(CCCCCn1c(=S)[nH]c2ccccc2c1=O)NCc1ccc2c(c1)OCO2	·	83*	-83
O=[N+]([O-])c1ccc(Cl)c(/C=N/N2CCN(C3c4ccccc4-c4ccccc43)CC2)c1	·	2	2
C[C@@]12CC[C@H]3c4ccc(O)cc4CC[C@@H]3[C@H]1CC[C@H]2OC(=O)CCc1ccccc1	13	·	·
NC(=O)c1cnn(Cc2ccc(Cl)cc2)c1N	·	-10	12
O=C(O)CCc1nn2c3ccccc3nc2n(CCN2CCCCC2)c1=O	10	-54	57*
CC(Cc1cccs1)NC(=O)Nc1ccccc1 (stereo not drawn)	6	58	-58
O=C(c1ccccc1)c1ccc(OCC(O)CN2CCCCC2)cc1 (stereo not drawn)	9	-11	10
O=C(O)CN(CCN(CC(=O)O)CC(=O)O)CC(=O)O.[Cu+2]	23	·	·
O=C(O)/C=C/c1c2ccc(=O)c(O)c-2oc2c(O)c(O)ccc12	0	·	·

Source: PubChem
